Assay results reported in PubChem BioAssay (Tox21).
Results filed as inconclusive are left out. Entries that show only a call come without a potency. Active and inactive are the calls of the source. Unless noted, the call rests on the fitted dose curve.

molecular target: Progesterone receptor (Homo sapiens) (UniProt P06401); test: qHTS assay to identify small molecule agonists of the progesterone receptor (PR) signaling pathway (AID 1346784); conditions: PR-UAS-bla HEK293T, beta-lactamase FRET ratio, 16 h; series mostly up to 92.4 µM; further: nearly all actives have a fitted effect of over 30% in size
Sequence (P06401 whole entry, looked up): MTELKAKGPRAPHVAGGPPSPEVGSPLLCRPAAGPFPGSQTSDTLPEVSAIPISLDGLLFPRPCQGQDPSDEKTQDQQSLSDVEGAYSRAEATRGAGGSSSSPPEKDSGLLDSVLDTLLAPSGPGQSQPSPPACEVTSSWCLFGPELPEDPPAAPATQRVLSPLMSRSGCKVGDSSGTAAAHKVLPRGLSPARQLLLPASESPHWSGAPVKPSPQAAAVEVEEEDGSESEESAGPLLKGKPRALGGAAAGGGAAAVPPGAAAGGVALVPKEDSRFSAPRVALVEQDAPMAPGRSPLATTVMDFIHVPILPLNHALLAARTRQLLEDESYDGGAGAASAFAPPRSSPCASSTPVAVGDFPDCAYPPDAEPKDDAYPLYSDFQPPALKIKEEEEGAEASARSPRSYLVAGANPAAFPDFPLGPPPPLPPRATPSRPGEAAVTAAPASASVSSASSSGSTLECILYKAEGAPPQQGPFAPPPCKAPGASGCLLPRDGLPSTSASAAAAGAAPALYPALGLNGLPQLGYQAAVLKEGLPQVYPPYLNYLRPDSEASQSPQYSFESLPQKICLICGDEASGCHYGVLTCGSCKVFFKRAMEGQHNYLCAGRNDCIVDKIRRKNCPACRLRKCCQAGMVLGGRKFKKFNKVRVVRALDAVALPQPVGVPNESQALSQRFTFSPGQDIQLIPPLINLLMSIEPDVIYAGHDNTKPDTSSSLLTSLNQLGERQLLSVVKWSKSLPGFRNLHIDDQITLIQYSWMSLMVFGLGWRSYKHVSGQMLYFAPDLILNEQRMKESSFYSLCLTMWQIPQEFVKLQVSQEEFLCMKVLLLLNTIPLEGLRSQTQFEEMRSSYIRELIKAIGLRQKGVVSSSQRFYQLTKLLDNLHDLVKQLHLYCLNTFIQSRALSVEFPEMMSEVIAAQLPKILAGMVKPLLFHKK
How it was run: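 Agonist qHTS: compounds pinned onto 3,000 PR-UAS-bla HEK 293T cells per well in charcoal-stripped serum medium, 16hr at 37C, then beta-lactamase activity measured by LiveBLAzer FRET fluorescence after 2 hours at room temperature.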
Potency means the concentration at half of the fitted maximal effect.

Row | SMILES | Potency
1 | BrCCc1ccccc1 | inactive
2 | CN(C)CCN(C)C | 27.2 µM (active)
3 | COc1cc(CC(C)N)cc(OC)c1OC (stereo unspecified) | inactive
4 | ClC(Cl)(Cl)Cl | inactive
5 | COc1cc(CCN)cc(OC)c1OC | inactive
6 | O=C(Cl)CCl | inactive
7 | CC(C)NCC(O)c1ccc([N+](=O)[O-])cc1 (stereo unspecified) | inactive
8 | CCOP(=S)(OCC)Oc1ccc(Cl)cc1Cl | inactive
9 | NC1(c2ccccc2)CCCCC1 | inactive
10 | COc1ccc(CN2CCNCC2)c(OC)c1OC | inactive
11 | Cc1ccc(S(=O)(=O)N[C@@H](CCCCN)C(=O)CCl)cc1 | inactive
12 | C#CC(C)(C)O | inactive
13 | Oc1ccc(Cc2ccc(O)cc2)cc1 | inactive
14 | O=C(O)CBr | inactive
15 | CCOC(=O)Nc1cccc(OC(=O)Nc2ccccc2)c1 | inactive
16 | COC1=CC(=O)O[C@@H](/C=C/c2ccccc2)C1 | inactive
17 | CCCC(C)(COC(N)=O)COC(N)=O | inactive
18 | CCOC(=O)C(SP(=S)(OC)OC)c1ccccc1 (stereo unspecified) | inactive
19 | CCc1cc(OC)c(C[C@H](C)N)cc1OC | inactive
20 | C=C1C[C@@H]2[C@H](CC[C@]3(C)C(=O)CC[C@@H]23)[C@@]2(C)C=CC(=O)C=C12 | inactive
21 | COc1ccc2c(C(=O)c3ccc(Cl)cc3)c(C)n(CC(=O)O)c2c1 | inactive
22 | CCC1(CC)C(=O)C=CNC1=O | inactive
23 | CC[C@H](O)C(C[C@H](C)N(C)C)(c1ccccc1)c1ccccc1 | inactive
24 | CC1N=C(N)OC1c1ccccc1 (stereo unspecified) | inactive
25 | C[C@H](N)C(=O)c1ccccc1 | inactive

molecular target: Progesterone receptor (Homo sapiens) (UniProt P06401); test: qHTS assay to identify small molecule antagonists of the progesterone receptor (PR) signaling pathway (AID 1346795; active means well fitted inhibition curve with a large enough effect in the signal ratio in the repeat runs, not every such curve was filed as active; the % refers to the signal ratio); conditions: PR-UAS-bla HEK293T, beta-lactamase FRET ratio, 16 h; series mostly up to 92.4 µM
How it was run: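 Antagonist mode with agonist R5020 at 1 nM final and 16 hr incubation at 37C. Reporter was beta-lactamase driven by UAS in HEK293T (PR-UAS-bla), 2% charcoal-stripped serum; signal from LiveBLAzer FRET substrate, 2 hr at room temperature.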

Row | SMILES | Potency
26 | COC(=O)c1ccccc1CS(=O)(=O)NC(=O)Nc1nc(OC)cc(OC)n1 | inactive
27 | BrCCc1ccccc1 | inactive
28 | CN(C)CCN(C)C | inactive
29 | COc1cc(CC(C)N)cc(OC)c1OC (stereo unspecified) | inactive
30 | ClC(Cl)(Cl)Cl | inactive
31 | COC(=O)c1ccc(CBr)cc1 | inactive
32 | COc1cc(CCN)cc(OC)c1OC | inactive
33 | Oc1ccc2c3c1O[C@H]1[C@@H](O)C=C[C@H]4[C@@H](C2)NCC[C@@]341 | inactive
34 | O=C(Cl)CCl | inactive
35 | CC(C)NCC(O)c1ccc([N+](=O)[O-])cc1 (stereo unspecified) | inactive
36 | O=C(O)C(F)(F)C(F)(F)C(F)(F)C(F)(F)C(F)(F)C(F)(F)F | inactive
37 | COc1ccc(CN2CCNCC2)c(OC)c1OC | inactive
38 | Cc1ccc(S(=O)(=O)N[C@@H](CCCCN)C(=O)CCl)cc1 | inactive
39 | C#CC(C)(C)O | inactive
40 | C=C(Cl)CCl | inactive
41 | O=C(O)CBr | inactive
42 | CC#Cc1cc(C)nc(Nc2ccccc2)n1 | 24.3 µM (active)
43 | CCOC(=O)Nc1cccc(OC(=O)Nc2ccccc2)c1 | inactive
44 | CCCC(C)(COC(N)=O)COC(N)=O | inactive
45 | CCOC(=O)C(SP(=S)(OC)OC)c1ccccc1 (stereo unspecified) | 48.6 µM (active)
46 | CC(Cc1ccccc1)NCCn1cnc2c1c(=O)n(C)c(=O)n2C (stereo unspecified) | inactive
47 | COc1ccc2c(C(=O)c3ccc(Cl)cc3)c(C)n(CC(=O)O)c2c1 | inactive
48 | CCC1(CC)C(=O)C=CNC1=O | inactive
49 | CC1N=C(N)OC1c1ccccc1 (stereo unspecified) | inactive
50 | O=C/C=C/c1ccco1 | inactive
51 | C[C@H](N)C(=O)c1ccccc1 | inactive
